Test results published in PubChem BioAssay AID1159580 (chemical genetic matrix, 2015).
Values joined by “and” are separate entries in the source; they are usually repeats but may differ in a detail not shown here. Equal values may be shown once. About 2,000 (36%) of roughly 5,500 compounds were called active. Inconclusive results (about 18%) are left out. Rule as the data show it: active = normalized growth mostly below about 0.91 (no sharp cut-off); inconclusive = no clear call, values can overlap the other calls; inactive = mostly above about 0.92. The list shows a part of the results.

Assay: chemical genetic growth profiling, strain panel (AID 1159580);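 also: tested at 20 µM; growth read once vehicle control cultures reached saturation at 30 °C; 1 = growth at the plate median or of vehicle wells; lower values mean less growth of the strain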
Settings: S. cerevisiae deletion strains, growth OD

Measured: normalized growth

O=[N+]([O-])c1cc(O)c(O)c([N+](=O)[O-])c1
inactive: locus YAL021C, strain ccr4, active compounds read low 1.01 | locus YAL026C, strain drs2, active compounds read low 1.01 | locus YAL030W, strain snc1, active compounds read low 1.02 | locus YAL040C, strain CLN3, active compounds read low 0.986 | locus YBL061C, strain skt5, active compounds read low 1.01 | locus YBR009C, strain hhf1, active compounds read low 1.07 | locus YBR021W, strain FUR4, active compounds read low 0.953 | locus YBR023C, strain chs3, active compounds read low 1.03 | locus YBR171W, strain sec66, active compounds read low 1.01 | locus YBR229C, strain ROT2, active compounds read low 1.01 | locus YBR231C, strain swc5, active compounds read low 0.983 | locus YBR279W, strain paf1, active compounds read low 1.03 | locus YCL011C, strain gbp2, active compounds read low 1.03 | locus YCL016C, strain dcc1, active compounds read low 1.05 | locus YCL029C, strain bik1, active compounds read low 0.984 | locus YCL061C, strain MRC1 (second series), active compounds read low 0.993 | locus YCL061C, strain MRC1, active compounds read low 1.03 | locus YCL069W, strain vba3, active compounds read low 1.01 | locus YCR088W, strain abp1, active compounds read low 1 | locus YDL005C, strain med2, active compounds read low 1.02 | locus YDL035C, strain GPR1, active compounds read low 1 | locus YDL040C, strain nat1, active compounds read low 1.02 | locus YDL074C, strain BRE1, active compounds read low 1.01 | locus YDL101C, strain DUN1, active compounds read low 1.01 | locus YDL185W, strain tfp1, active compounds read low 0.967 | locus YDL192W, strain arf1, active compounds read low 0.988 | locus YDR001C, strain nth1, active compounds read low 0.998 | locus YDR069C, strain doa4, active compounds read low 0.996 | locus YDR101C, strain arx1, active compounds read low 0.997 | locus YDR137W, strain rgp1, active compounds read low 0.982 | locus YDR150W, strain NUM1, active compounds read low 1.01 | locus YDR159W, strain sac3, active compounds read low 0.957 | locus YDR162C, strain NBP2, active compounds read low 0.999 | locus YDR195W, strain ref2 0.992 | locus YDR297W, strain sur2, active compounds read low 1.01 | locus YDR318W, strain mcm21, active compounds read low 0.987 | locus YDR334W, strain swr1, active compounds read low 1.01 | locus YDR335W, strain msn5, active compounds read low 1.01 | locus YDR363W, strain ESC2, active compounds read low 1.06 | locus YDR388W, active compounds read low 0.978 | locus YDR392W, strain spt3, active compounds read low 1.08 | locus YDR502C, strain sam2, active compounds read low 1 | locus YEL003W, strain gim4, active compounds read low 1.02 | locus YEL037C, strain rad23, active compounds read low 1.01 | locus YEL061C, strain CIN8 (second series), active compounds read low 1 | locus YEL061C, strain CIN8, active compounds read low 1 | locus YER002W, strain NOP16, active compounds read low 0.996 | locus YER015W, strain faa2, active compounds read low 1.01 | locus YER016W, strain bim1, active compounds read low 0.995 | locus YER110C, active compounds read low 0.99 | locus YER111C, strain swi4, active compounds read low 1 | locus YER155C, strain BEM2 (second series), active compounds read low 0.992 | locus YER155C, strain BEM2, active compounds read low 0.993 | locus YER167W, strain BCK2, active compounds read low 1.02 | locus YFR010W, strain ubp6, active compounds read low 1.01 | locus YGL078C, strain dbp3, active compounds read low 0.976 | locus YGL086W, strain mad1, active compounds read low 1 | locus YGL167C, strain pmr1, active compounds read low 1.02 | locus YGL173C, strain kem1, active compounds read low 1.01 | locus YGL227W, strain vid30, active compounds read low 1.01 | locus YGL240W, strain doc1, active compounds read low 0.998 | locus YGL248W, strain PDE1, active compounds read low 1.03 | locus YGL253W, strain hxk2, active compounds read low 0.959 | locus YGR078C, strain PAC10, active compounds read low 1.01 and 0.977 | locus YGR135W, strain pre9, active compounds read low 0.969 | locus YGR229C, strain SMI1, active compounds read low 0.983 | locus YGR252W, strain gcn5, active compounds read low 0.849 | locus YHR013C, strain ard1, active compounds read low 1.05 | locus YHR027C, strain rpn1, active compounds read low 1.01 | locus YHR030C, strain SLT2, active compounds read low 0.996 | locus YHR079C, strain IRE1 (second series), active compounds read low 0.994 | locus YHR094C, strain hxt1, active compounds read low 0.972 | locus YHR129C, strain ARP1, active compounds read low 1 | locus YHR142W, strain chs7, active compounds read low 1.01 | locus YHR200W, strain rpn10, active compounds read low 0.991 | locus YIL066C, strain RNR3, active compounds read low 1.01 | locus YIL073C, strain SPO22, active compounds read low 0.99 | locus YIL125W, strain kgd1, active compounds read low 0.972 | locus YIR030C, strain dcg1, active compounds read low 0.976 | locus YJL092W, strain hpr5, active compounds read low 1.02 | locus YJL095W, strain BCK1 (second series), active compounds read low 1.02 | locus YJL095W, strain BCK1, active compounds read low 0.987 | locus YJL115W, strain asf1, active compounds read low 1.01 | locus YJL129C, strain trk1, active compounds read low 1.01 | locus YJL134W, strain LCB3, active compounds read low 1.01 | locus YJL154C, strain vps35, active compounds read low 1.01 | locus YJL164C, strain tpk1, active compounds read low 1.06 | locus YJL166W, strain qcr8, active compounds read low 1.01 | locus YJL168C, strain set2, active compounds read low 0.978
